PubChem BioAssay AID1159580 (chemical genetic matrix, 2015)
Screen size: about 5,500 compounds; about 2,000 (36%) were called active. Inconclusive results (about 18%) are left out. Rule as the data show it: active = normalized growth mostly below about 0.91 (no sharp cut-off); inconclusive = no clear call, values can overlap the other calls; inactive = mostly above about 0.92. The list shows a part of the results.

Assay: chemical genetic growth profiling, strain panel (AID 1159580);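 also: tested at 20 µM; growth read once vehicle control cultures reached saturation at 30 °C; 1 = growth at the plate median or of vehicle wells; lower values mean less growth of the strain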
Conditions: growth OD
[1] = S. cerevisiae deletion strains, locus YCL061C, strain MRC1, hits give low values
[2] = S. cerevisiae deletion strains, locus YHR030C, strain SLT2, hits give low values

Measured: normalized growth

CCOC(CN(c1ccc(F)cc1)S(=O)(=O)c1ccc(F)cc1F)OCC
inactive: S. cerevisiae deletion strains, locus YAL013W, strain DEP1, hits give low values 1 | S. cerevisiae deletion strains, locus YBR229C, strain ROT2, hits give low values 1 | [1] 1.01 | S. cerevisiae deletion strains, locus YDL101C, strain DUN1, hits give low values 0.98 | S. cerevisiae deletion strains, locus YDL134C, strain PPH21, hits give low values 1.01 | S. cerevisiae deletion strains, locus YDR150W, strain NUM1, hits give low values 0.957 | S. cerevisiae deletion strains, locus YEL061C, strain CIN8, hits give low values 0.986 | S. cerevisiae deletion strains, locus YGR078C, strain PAC10, hits give low values 0.997 | [2] 0.936 | S. cerevisiae deletion strains, locus YHR087W, strain rtc3, hits give low values 1.03 | S. cerevisiae deletion strains, locus YJR043C, strain POL32, hits give low values 0.989 | S. cerevisiae deletion strains, locus YJR075W, strain HOC1, hits give low values 0.981 | S. cerevisiae deletion strains, locus YLR039C, strain RIC1, hits give low values 0.96 | S. cerevisiae deletion strains, locus YLR058C, strain SHM2 (second series), hits give low values 0.996 | S. cerevisiae deletion strains, locus YLR085C, strain ARP6, hits give low values 1.01 | S. cerevisiae deletion strains, locus YLR262C, strain YPT6, hits give low values 0.935 | S. cerevisiae deletion strains, locus YML094W, strain GIM5, hits give low values 0.999 | S. cerevisiae deletion strains, locus YMR219W, strain ESC1, hits give low values 0.994 | S. cerevisiae deletion strains, locus YMR263W, strain SAP30, hits give low values 0.987 | S. cerevisiae deletion strains, locus YMR307W, strain GAS1, hits give low values 0.731 | S. cerevisiae deletion strains, locus YNL153C, strain GIM3, hits give low values 1.01 | S. cerevisiae deletion strains, locus YNL298W, strain CLA4 (second series), hits give low values 1.01 | S. cerevisiae deletion strains, locus YNL322C, strain KRE1, hits give low values 0.995 | S. cerevisiae deletion strains, locus YNR030W, strain Alg12, hits give low values 0.993 | S. cerevisiae deletion strains, locus YOL006C, strain TOP1, hits give low values 1.03 | S. cerevisiae deletion strains, locus YPL055C, strain LGE1, hits give low values 1.04 | S. cerevisiae deletion strains, locus YPL241C, strain CIN2, hits give low values 1 | S. cerevisiae deletion strains, locus YPR135W, strain CTF4, hits give low values 1.02 | S. cerevisiae strains, strain wild type, hits give low values 0.991

C/C=C\C1=C(C(=O)O)N2C(=O)C(NC(=O)C(N)c3ccc(O)cc3)C2SC1 (stereo not drawn)
inactive: S. cerevisiae deletion strains, locus YAL021C, strain ccr4, hits give low values 0.983 | S. cerevisiae deletion strains, locus YAL026C, strain drs2, hits give low values 1.01 | S. cerevisiae deletion strains, locus YAL030W, strain snc1, hits give low values 1 | S. cerevisiae deletion strains, locus YBL061C, strain skt5, hits give low values 1.02 | S. cerevisiae deletion strains, locus YBR009C, strain hhf1, hits give low values 1.01 | S. cerevisiae deletion strains, locus YBR023C, strain chs3, hits give low values 1.01 | S. cerevisiae deletion strains, locus YBR171W, strain sec66, hits give low values 1.01 | S. cerevisiae deletion strains, locus YBR231C, strain swc5, hits give low values 1.01 | S. cerevisiae deletion strains, locus YBR279W, strain paf1, hits give low values 1 | S. cerevisiae deletion strains, locus YCL011C, strain gbp2, hits give low values 1 | S. cerevisiae deletion strains, locus YCL016C, strain dcc1, hits give low values 1 | [1] 1 | S. cerevisiae deletion strains, locus YCL069W, strain vba3, hits give low values 1.01 | S. cerevisiae deletion strains, locus YCR088W, strain abp1, hits give low values 1.01 | S. cerevisiae deletion strains, locus YDL005C, strain med2, hits give low values 1 | S. cerevisiae deletion strains, locus YDL040C, strain nat1, hits give low values 1.01 | S. cerevisiae deletion strains, locus YDR001C, strain nth1, hits give low values 1.01 | S. cerevisiae deletion strains, locus YDR069C, strain doa4, hits give low values 0.995 | S. cerevisiae deletion strains, locus YDR137W, strain rgp1, hits give low values 1.01 | S. cerevisiae deletion strains, locus YDR159W, strain sac3, hits give low values 0.987 | S. cerevisiae deletion strains, locus YDR195W, strain ref2 0.978 | S. cerevisiae deletion strains, locus YDR297W, strain sur2, hits give low values 1 | S. cerevisiae deletion strains, locus YDR334W, strain swr1, hits give low values 1.01 | S. cerevisiae deletion strains, locus YDR335W, strain msn5, hits give low values 1.01 | S. cerevisiae deletion strains, locus YDR392W, strain spt3, hits give low values 0.991 | S. cerevisiae deletion strains, locus YEL003W, strain gim4, hits give low values 1 | S. cerevisiae deletion strains, locus YEL037C, strain rad23, hits give low values 1.01 | S. cerevisiae deletion strains, locus YEL061C, strain CIN8 (second series), hits give low values 1 | S. cerevisiae deletion strains, locus YER015W, strain faa2, hits give low values 1 | S. cerevisiae deletion strains, locus YER016W, strain bim1, hits give low values 1.01 | S. cerevisiae deletion strains, locus YER111C, strain swi4, hits give low values 0.996 | S. cerevisiae deletion strains, locus YER155C, strain BEM2 (second series), hits give low values 1.01 | S. cerevisiae deletion strains, locus YFR010W, strain ubp6, hits give low values 1.02 | S. cerevisiae deletion strains, locus YGL167C, strain pmr1, hits give low values 1.01 | S. cerevisiae deletion strains, locus YGL173C, strain kem1, hits give low values 1 | S. cerevisiae deletion strains, locus YGL227W, strain vid30, hits give low values 1.01 | S. cerevisiae deletion strains, locus YGL240W, strain doc1, hits give low values 0.988 | S. cerevisiae deletion strains, locus YGL253W, strain hxk2, hits give low values 1.01 | S. cerevisiae deletion strains, locus YHR013C, strain ard1, hits give low values 0.997 | S. cerevisiae deletion strains, locus YHR027C, strain rpn1, hits give low values 0.993 | [2] 1.02 | S. cerevisiae deletion strains, locus YHR079C, strain IRE1, hits give low values 1.04 | S. cerevisiae deletion strains, locus YHR142W, strain chs7, hits give low values 1.03 | S. cerevisiae deletion strains, locus YJL092W, strain hpr5, hits give low values 1.01 | S. cerevisiae deletion strains, locus YJL095W, strain BCK1 (second series), hits give low values 0.998 | S. cerevisiae deletion strains, locus YJL095W, strain BCK1, hits give low values 0.997 | S. cerevisiae deletion strains, locus YJL115W, strain asf1, hits give low values 0.999 | S. cerevisiae deletion strains, locus YJL129C, strain trk1, hits give low values 1.02 | S. cerevisiae deletion strains, locus YJL154C, strain vps35, hits give low values 1.01 | S. cerevisiae deletion strains, locus YJL164C, strain tpk1, hits give low values 1.02 | S. cerevisiae deletion strains, locus YJL166W, strain qcr8, hits give low values 1 | S. cerevisiae deletion strains, locus YJR066W, strain TOR1, hits give low values 0.982 | S. cerevisiae deletion strains, locus YKL160W, strain elf1, hits give low values 1 | S. cerevisiae deletion strains, locus YKR026C, strain gcn3, hits give low values 1 | S. cerevisiae deletion strains, locus YKR091W, strain srl3, hits give low values 1 | S. cerevisiae deletion strains, locus YLL001W, strain dnm1, hits give low values 1.01 | S. cerevisiae deletion strains, locus YLL026W, hits give low values 0.999 | S. cerevisiae deletion strains, locus YLL041C, strain sdh2, hits give low values 1.03 | S. cerevisiae deletion strains, locus YLR027C, strain aat2, hits give low values 1.01 | S. cerevisiae deletion strains, locus YLR113W, strain HOG1, hits give low values 0.957 | S. cerevisiae deletion strains, locus YLR221C, strain rsa3, hits give low values 1 | S. cerevisiae deletion strains, locus YLR258W, strain gsy2, hits give low values 1.02 | S. cerevisiae deletion strains, locus YLR262C, strain YPT6 (second series), hits give low values 1.01 | S. cerevisiae deletion strains, locus YLR320W, strain mms22, hits give low values 1.02 | S. cerevisiae deletion strains, locus YLR342W, strain FKS1, hits give low values 1 | S. cerevisiae deletion strains, locus YLR357W, strain rsc2, hits give low values 1.01 | S. cerevisiae deletion strains, locus YLR370C, strain arc18, hits give low values 1.02 | S. cerevisiae deletion strains, locus YLR384C, strain iki3, hits give low values 1.02 | S. cerevisiae deletion strains, locus YML120C, strain ndi1, hits give low values 1.02 | S. cerevisiae deletion strains, locus YMR058W, strain fet3, hits give low values 1.01 | S. cerevisiae deletion strains, locus YMR125W, strain sto1, hits give low values 1.02 | S. cerevisiae deletion strains, locus YMR129W, hits give low values 1.01 | S. cerevisiae deletion strains, locus YMR205C, strain PFK2, hits give low values 1.02 | S. cerevisiae deletion strains, locus YMR231W, strain pep5, hits give low values 1 | S. cerevisiae deletion strains, locus YNL071W, strain lat1, hits give low values 1.01 | S. cerevisiae deletion strains, locus YNL183C, strain NPR1, hits give low values 0.959 | S. cerevisiae deletion strains, locus YNL209W, strain ssb2, hits give low values 0.997 | S. cerevisiae deletion strains, locus YNL248C, strain rpa49, hits give low values 1.02 | S. cerevisiae deletion strains, locus YNL322C, strain KRE1 (second series), hits give low values 0.994 | S. cerevisiae deletion strains, locus YNR049C, strain mso1, hits give low values 1.03 | S. cerevisiae deletion strains, locus YOR001W, strain rrp6, hits give low values 1.02 | S. cerevisiae deletion strains, locus YOR070C, strain gyp1, hits give low values 1.01 | S. cerevisiae deletion strains, locus YOR080W, strain dia2, hits give low values 1.01 | S. cerevisiae deletion strains, locus YOR083W, strain WHI5, hits give low values 1.01 | S. cerevisiae deletion strains, locus YOR106W, strain vam3, hits give low values 0.997 | S. cerevisiae deletion strains, locus YOR231W, strain MKK1, hits give low values 1.01 | S. cerevisiae deletion strains, locus YOR265W, strain rbl2, hits give low values 1.02 | S. cerevisiae deletion strains, locus YOR270C, strain vph1, hits give low values 1.04 | S. cerevisiae deletion strains, locus YOR290C, strain snf2, hits give low values 1 | S. cerevisiae deletion strains, locus YPL051W, strain arl3, hits give low values 1.01 | S. cerevisiae deletion strains, locus YPL078C, strain atp4, hits give low values 1.02 | S. cerevisiae deletion strains, locus YPL106C, strain sse1, hits give low values 1 | S. cerevisiae deletion strains, locus YPL240C, strain hsp82, hits give low values 1.01 | S. cerevisiae deletion strains, locus YPL256C, strain CLN2, hits give low values 1.04
